Measured values: PubChem BioAssay (NCI)
This is part of a sample that, as a whole, favours compounds with a hit. Of some 83,000 tested, about 20% had one in any assay.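 Results are percent growth after 48 hours of single-concentration exposure. 100 means growth as in untreated cells, lower positive values show inhibition; negative values down to -100 show cell death.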 Unmarked numbers belong to inactive results. Activity calls are given as the source filed them. How the source made its calls: active means growth percent below 10; inactive means the rest.

Each compound was assayed on HL-60(TB) leukemia (assay: NCI-60 one-dose screen, 48 h (100 = growth as untreated, 0 = no growth, -100 = all killed)). Settings: 10 µM unless noted.

Compound | growth
COc1ccc(-n2[nH]c3c(cnc4ccccc43)c2=O)cc1 | 97.3%
C=CC[C@]1(O)CC[C@H]2[C@@H]3CCc4cc(O)ccc4[C@H]3CC[C@@]21C | 75.1%
Cc1cc(N/N=C/c2nc(-c3ccc(Cl)cc3)oc2C)c2cc(Cl)ccc2n1 | 8.08% (active)
Nc1n[nH]c2cccc(C#Cc3cccc(NC(=O)c4ccc(N5CCOCC5)c(C(F)(F)F)c4)c3)c12 | 2.04% (active)
CCOc1nc(-c2ccccc2)cc2c(O)c(C(=O)n3nc(C)cc3C)[nH]c(=O)c12 | 103%
CCOC(=O)c1cnn(CC(C)O)c1NC(=O)NCc1ccccc1C(F)(F)F (stereo not given) | 58%
CCn1c(-c2nonc2Nc2ccc(OC)cc2)nc2ccccc21 | 128%
COc1ccc(-c2cc(-c3ccc(Cl)cc3)nc(NCCCCNc3ccnc4cc(Cl)ccc34)n2)cc1 | 16.7%
C/C(=C(/c1ccccc1)c1ccc(OCC(O)CNCCN2CCOCC2)cc1)c1ccccc1 (stereo not given) | 29%
O=C1/C(=C/c2ccc([N+](=O)[O-])s2)Oc2ccc(Br)cc21 | -22.3% (active)
CC(Sc1ccccc1)C(=O)O (stereo not given) | 143%
CCOC(=O)c1cn2ncnc(Oc3ccc(NC(=O)NCCN(CC)CC)c(Cl)c3)c2c1C | 100%
Nc1ccc2c(c1)C1(CCC2)NC(=O)NC1=O (stereo not given) | 93.1%
CC1O[C@@H](OC2[C@H](OC(=O)/C=C/c3ccc(O)c(O)c3)C(COC3O[C@H](C)C(O)C(O)[C@@H]3O)O[C@@H](OCCc3ccc(O)c(O)c3)[C@H]2O)[C@@H](O)C(O)[C@H]1O (stereo not given in full) | 103%
CCOC(=O)Oc1c(OC)cc(C(=O)O[C@@H]2C[C@@H]3CN4CCc5c([nH]c6cc(OC)ccc56)[C@H]4C[C@@H]3[C@H](C(=O)OC)[C@H]2OC)cc1OC | -27.7% (active)
COC(=O)C(OC(C)=O)C(OC(C)=O)c1ccc(OC)c(OC)c1 (stereo not given) | 81.3%
COc1ccc2nc(-c3ccc(Cl)cc3)cc(C(=O)N3N=C(c4ccc(N)cc4)CC3c3ccccc3)c2c1 (stereo not given) | -1.6% (active)
NS(=O)(=O)c1ccc(CCn2c(SCC(=O)N/N=C/c3cc4ccccc4[nH]3)nc3ccccc3c2=O)cc1 | 35.2%
COc1cc2nc(Nc3cccc(NC(C)=O)c3)nc(N)c2cc1OC | 102%
CCOc1ccc(-n2cc(-c3ccc(N(C)C)cc3)[n+]3c2CCCCC3)cc1 | -0.266% (active)
O=c1nc(Nc2nc3ccccc3s2)[nH]c(=O)c2ccccc12 | 94.4%
Cc1cc(NCC(=O)Nc2ccc(-c3nc4ccccc4s3)cc2)no1 | 96.5%
Cn1c(N2NC(=O)C(N=Nc3ccc(S(N)(=O)=O)cc3)C2=O)nc(-c2ccco2)c(C#N)c1=O (stereo not given) | -41.4% (active)
O=C(CN1C(=O)NC(c2ccccc2)(c2ccccc2)C1=O)c1ccc(N2CCCC2)cc1 | 85.5%
Cc1ccncc1C(=O)O | 106%
